The antibiotic and cytotoxicity screens of Wong et al. (2023)
Hit rate of the full screen: of about 39,000 compounds, about 3,300 (8.5%) were called active. This is one part of a sample in which actives are shown more often than they occur.

Each compound was assayed on HepG2 (assay: cytotoxicity call (relative viability < 0.9)). Conditions: 10 µM.

Compound	cytotoxicity call
NC(Cc1c[nH]c2ccccc12)C(=O)O (stereo not drawn)	inactive
C[C@@H]1CN([C@@H](C)CO)S(=O)(=O)c2ccc(C#CC(C)(C)O)cc2O[C@H]1CN(C)Cc1ccncc1	inactive
CC(C)NC(=O)Nc1ccc2c(c1)C(=O)N([C@H](C)CO)C[C@@H](C)[C@H](CN(C)Cc1ccc(C(F)(F)F)cc1)OCCCC[C@@H](C)O2	active
C[C@@H]1CCCCO[C@@H](CN(C)S(=O)(=O)c2ccc(Cl)cc2)[C@@H](C)CN([C@@H](C)CO)C(=O)c2cc(NC(=O)Nc3ccc4c(c3)OCO4)ccc2O1	inactive
C[C@@H]1CN([C@@H](C)CO)C(=O)c2cc(NC(=O)c3ccncc3)ccc2O[C@@H]1CN(C)Cc1ccc(Oc2ccccc2)cc1	inactive
COc1ccc(NC(=O)N(C)C[C@@H]2Oc3ccc(NS(=O)(=O)c4cn(C)cn4)cc3CC(=O)N([C@H](C)CO)C[C@H]2C)cc1	inactive
C[C@@H]1CCCCO[C@@H](CN(C)CC2CCCCC2)[C@@H](C)CN([C@H](C)CO)C(=O)c2cc(NC(=O)c3ccccc3)ccc2O1	active
COc1ccc(NC(=O)N(C)C[C@@H]2Oc3ccc(NC(=O)CCCN(C)C)cc3C(=O)N([C@@H](C)CO)C[C@H]2C)cc1	inactive
Nc1ncnc2c1ncn2[C@H]1O[C@H](COP(=O)(O)O)[C@@H](O)[C@H]1O	inactive
CC(C)[Si](C#C[Si](C(C)C)(C(C)C)C(C)C)(O[C@H](C)c1cn(Cc2cccc(Cl)c2)nn1)C(C)C	inactive
C[C@@H]1CCCCO[C@@H](CN(C)S(=O)(=O)c2ccc(F)cc2)[C@H](C)CN([C@@H](C)CO)C(=O)c2cc(NS(=O)(=O)c3ccc(Cl)cc3)ccc2O1	inactive
C[C@@H]1CCCCO[C@@H](CN(C)Cc2ccc(C(F)(F)F)cc2)[C@@H](C)CN([C@@H](C)CO)C(=O)c2cc(NC(=O)Cc3ccccc3)ccc2O1	active
C[C@H](CO)N1C[C@H](C)[C@H](CN(C)Cc2ccc(Cl)c(Cl)c2)Oc2ccc(NS(=O)(=O)c3ccc(Cl)cc3)cc2CC1=O	active
Cc1cccc(S(=O)(=O)N2C[C@H](O)COC[C@H]3O[C@@H](CC(=O)NCc4ccncn4)CC[C@@H]32)c1	inactive
C[C@H]1CCCCO[C@H](CN(C)C(=O)Nc2ccc(F)cc2)[C@@H](C)CN([C@@H](C)CO)C(=O)c2cc(NS(=O)(=O)c3ccccc3)ccc2O1	inactive
C[C@H]1CCCCO[C@H](CN(C)C(=O)Nc2cccc3ccccc23)[C@@H](C)CN([C@@H](C)CO)C(=O)c2cc(NC(=O)NC3CCCCC3)ccc2O1	inactive
